Reference: paper PMC9838217, “Structure of SALL4 zinc finger domain reveals link between AT-rich DNA binding and Okihiro syndrome”
Changes are numbered by the printed parent chain.

Legend:
Assay in all cases: HT-SELEX; high values mean tight binding
Conditions in all cases: protein: recombinant; vector His6-GST; dsDNA, one strand shown
[1] = biological target: T1, SALL4 ZFC4 WT (HT-SELEX) (Mus musculus, UniProt Q8BX22 870-940)
T1 sequence: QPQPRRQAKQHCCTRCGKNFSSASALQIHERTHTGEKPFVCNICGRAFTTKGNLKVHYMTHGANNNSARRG
How it was run: (§1)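 A 100 µl reaction of 10 mM Tris–HCl pH 7.5, 50 mM NaCl, poly(dI-dC) and DTT held purified recombinant mouse SALL4 zinc finger cluster 4 (residues 870–940, 1 µg) and library DNA (1.5 µg first cycle, 200 ng later) for 10 min at room temperature. Complexes captured on Ni2+ beads were washed, PCR-amplified and reselected for up to 6 cycles, in triplicate, then MiSeq-sequenced and scanned for 6-mers. Binding signal is the read fraction of each canonical k-mer expressed as fold change over the initial random library.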

[2] = biological target: T2, SALL4 ZFC4 R900W (HT-SELEX) (Mus musculus, UniProt Q8BX22 870-940, R900W)
T2 sequence: T1 sequence with R31W
How it was run: as §1

[3] = biological target: T3, SALL4 ZFC4 G921D (HT-SELEX) (Mus musculus, UniProt Q8BX22 870-940, G921D)
T3 sequence: T1 sequence with G52D
How it was run: as §1

Row | Sequence | binding signal [1] [fold-change vs cycle 0] | binding signal [2] [fold-change vs cycle 0] | binding signal [3] [fold-change vs cycle 0]
1 | AAATCG | 0.874 ± 0.0288 | 0.918 ± 0.0124 | 1.02 ± 0.0396
2 | GCTAAA | 0.898 ± 0.0417 | 1 ± 0.0491 | 1.03 ± 0.0278
3 | CAGGAA | 0.785 ± 0.0392 | 0.921 ± 0.0224 | 0.918 ± 0.0252
4 | GAGTCC | 0.481 ± 0.0188 | 0.549 ± 0.0274 | 0.669 ± 0.013
5 | ATTTTA | 3.12 ± 0.229 | 2.24 ± 0.131 | 1.98 ± 0.2
6 | AAAGCC | 0.465 ± 0.0355 | 0.543 ± 0.0413 | 0.65 ± 0.0602
7 | CTATCA | 1.36 ± 0.0524 | 1.47 ± 0.0491 | 1.41 ± 0.0867
8 | ATGCGA | 0.525 ± 0.0387 | 0.556 ± 0.0155 | 0.689 ± 0.0646
9 | CTAGTC | 0.766 ± 0.0364 | 0.918 ± 0.0254 | 0.941 ± 0.0142
10 | TCCGAA | 0.618 ± 0.0382 | 0.692 ± 0.0361 | 0.791 ± 0.046
11 | ACGTAG | 0.7133 ± 0.00555 | 0.792 ± 0.0458 | 0.864 ± 0.0314
12 | CGAGGA | 0.409 ± 0.0195 | 0.5 ± 0.0275 | 0.587 ± 0.0701
13 | ACTGAC | 0.782 ± 0.026 | 0.909 ± 0.0341 | 0.934 ± 0.016
14 | GTATAC | 1.25 ± 0.0389 | 1.39 ± 0.0328 | 1.34 ± 0.0932
15 | ACCTCC | 0.552 ± 0.031 | 0.625 ± 0.0479 | 0.721 ± 0.0399
16 | ATGCAC | 0.606 ± 0.0179 | 0.667 ± 0.022 | 0.775 ± 0.052
17 | ATAATC | 2.69 ± 0.205 | 2.05 ± 0.113 | 1.81 ± 0.145
18 | ATAGAG | 1.4 ± 0.0362 | 1.43 ± 0.0403 | 1.38 ± 0.0574
19 | GAACGA | 0.753 ± 0.0422 | 0.856 ± 0.0556 | 0.9 ± 0.0297
20 | ACTGTC | 0.75 ± 0.0397 | 0.857 ± 0.0177 | 0.901 ± 0.0149

Row | Sequence | binding signal [1] [fold-change vs cycle 0] | binding signal [2] [fold-change vs cycle 0] | binding signal [3] [fold-change vs cycle 0]
21 | TCACAA | 1.2 ± 0.0727 | 1.32 ± 0.0623 | 1.29 ± 0.11
22 | CAATAA | 2.18 ± 0.182 | 1.91 ± 0.101 | 1.73 ± 0.173
23 | GAACAA | 1.17 ± 0.0569 | 1.32 ± 0.0741 | 1.28 ± 0.0879
24 | CCCAAG | 0.456 ± 0.0184 | 0.532 ± 0.00725 | 0.619 ± 0.0423
25 | ATTAAA | 3.73 ± 0.281 | 2.54 ± 0.18 | 2.14 ± 0.26
26 | CTAGCC | 0.314 ± 0.031 | 0.395 ± 0.0257 | 0.508 ± 0.064
27 | ATACGG | 0.67 ± 0.0205 | 0.767 ± 0.0197 | 0.808 ± 0.0319
28 | AGTGAT | 1.45 ± 0.0292 | 1.59 ± 0.0395 | 1.53 ± 0.097
29 | AGTACT | 1.32 ± 0.0981 | 1.45 ± 0.094 | 1.4 ± 0.116
30 | ATAAAT | 4.06 ± 0.373 | 2.56 ± 0.158 | 2.19 ± 0.239
31 | ACCTAT | 1.37 ± 0.0376 | 1.45 ± 0.0775 | 1.43 ± 0.0809
32 | GGTCCA | 0.375 ± 0.0292 | 0.456 ± 0.0245 | 0.558 ± 0.0709
33 | ACCAGT | 0.8 ± 0.0267 | 0.969 ± 0.0358 | 0.994 ± 0.0294
34 | ACCTTC | 0.842 ± 0.0201 | 0.982 ± 0.0475 | 1 ± 0.0224
35 | AAGTTC | 1.29 ± 0.0532 | 1.44 ± 0.0457 | 1.36 ± 0.0438
36 | AAGTGT | 1.24 ± 0.0333 | 1.35 ± 0.0203 | 1.3 ± 0.0159
37 | AAAGGT | 1.26 ± 0.075 | 1.41 ± 0.06 | 1.29 ± 0.0787
38 | CACTGC | 0.334 ± 0.0238 | 0.388 ± 0.00394 | 0.511 ± 0.0704
39 | AGAATG | 1.34 ± 0.0249 | 1.52 ± 0.0481 | 1.35 ± 0.0697
40 | CGAACC | 0.34 ± 0.0157 | 0.416 ± 0.00929 | 0.549 ± 0.0764

Row | Sequence | binding signal [1] [fold-change vs cycle 0] | binding signal [2] [fold-change vs cycle 0] | binding signal [3] [fold-change vs cycle 0]
41 | TTTAAA | 2.46 ± 0.106 | 2.33 ± 0.125 | 2.04 ± 0.174
42 | AACACC | 0.749 ± 0.0181 | 0.848 ± 0.0177 | 0.89 ± 0.0213
43 | ATCATC | 1.5 ± 0.034 | 1.56 ± 0.0669 | 1.49 ± 0.0918
44 | ATGGGG | 0.486 ± 0.0322 | 0.546 ± 0.0309 | 0.615 ± 0.052
45 | ATCAAG | 1.41 ± 0.0614 | 1.55 ± 0.0618 | 1.47 ± 0.0828
46 | AATATT | 5.49 ± 0.414 | 2.54 ± 0.119 | 2.19 ± 0.255
47 | TCCAGA | 0.807 ± 0.0459 | 0.894 ± 0.029 | 0.927 ± 0.0563
48 | GAAAGC | 0.586 ± 0.0266 | 0.698 ± 0.0129 | 0.775 ± 0.0469
49 | AGATAA | 2.16 ± 0.129 | 2.17 ± 0.195 | 1.87 ± 0.206
50 | ATCGAG | 0.776 ± 0.0249 | 0.873 ± 0.0248 | 0.967 ± 0.0375
51 | GCGTTA | 0.54 ± 0.0741 | 0.582 ± 0.053 | 0.668 ± 0.0435
52 | CCTTAG | 0.925 ± 0.0277 | 1.06 ± 0.0431 | 1.04 ± 0.0492
53 | ACATCG | 0.64 ± 0.0291 | 0.729 ± 0.00758 | 0.829 ± 0.0505
54 | CGGAAC | 0.339 ± 0.0284 | 0.417 ± 0.0399 | 0.524 ± 0.0677
55 | GCCTAA | 0.547 ± 0.0354 | 0.643 ± 0.0255 | 0.746 ± 0.0372
56 | ACCCAC | 0.443 ± 0.0307 | 0.506 ± 0.0282 | 0.606 ± 0.0557
57 | ACACGA | 0.663 ± 0.0255 | 0.777 ± 0.0248 | 0.869 ± 0.0214
58 | ATTGCA | 1.16 ± 0.0389 | 1.12 ± 0.0435 | 1.18 ± 0.0324
59 | AACCCC | 0.459 ± 0.0283 | 0.547 ± 0.00959 | 0.617 ± 0.0497
60 | CTCACC | 0.488 ± 0.0202 | 0.56 ± 0.0155 | 0.677 ± 0.0522
